# From the emibetuzumab library of Makowski et al. (2022)
# This is one part of the list. The hit rate among all sequences tested is not known here.
# B1: VH:VL chains; a variant is named by its letters at X, in order (parent)
# chain 1: QVQLVQSGAEVKKPGASVKVSCKASGYTFTDYXMHWVRQAPGQGLEWMGXVNPNXXXTTYNQKFEGRVTMTTDTSTSTAYMELRSLRSDDTAVYYCARXNXLDXWGQGTTVTVSS
# chain 2: DIQMTQSPSSLSASVGDRVTITCSVSSSVSSIYLHWYQQKPGKAPKLLIYSTSNLASGVPSRFSGSGSGTDFTLTISSLQPEDFATYYCQVYSGYPLTFGGGTKVEIK
# Variants of: B1
# Assay: yeast display scFab, FACS + sequencing
# Conditions: with MET
# Summary of the method: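 Heavy-chain CDR mutant scFab yeast surface library, enriched by two magnetic rounds on HGFR-Fc-coated Protein A beads and then by FACS. Cells were labelled with 1 nM HGFR-Fc in PBSB with 1% milk and anti-Myc for 3 h at room temperature, and the top 50% antigen-positive cells were gated. Round-3 sorted and input populations were deep sequenced in two replicates. Antigen binding call: positive if a sequence occurred in both antigen-positive samples, negative if it occurred only in input.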
row,Variant,antigen binding call
1,VKRATVLA,no binding
2,VKRRSSLA,binds
3,VKRRSVGA,no binding
4,VRRRSSLA,binds
5,YRRESSGY,binds
6,YRREGSGV,binds
7,YRRESSGV,binds
8,DGERDYSD,no binding
9,VRERGDWV,no binding
10,DREEGSWV,no binding
11,VEEEGSWV,no binding
12,VRERGSWV,binds
13,YRERGAWV,binds
14,FRERGSWV,binds
15,YRERGSWV,binds
16,VTGEDAGD,no binding
17,YRRGSSVF,binds
18,YRRGSSLF,binds
19,YRGANSVF,binds
20,YREEGDVF,no binding
21,YRGGGSVF,binds
22,VTGGDDSA,no binding
23,VAGTGSSA,no binding
24,VGGGADGV,no binding

row,Variant,antigen binding call
1,VEGAASWV,no binding
2,AAGRAYGA,no binding
3,YRRGGSVF,binds
4,YRGAASSD,binds
5,YRRAADSD,no binding
6,YAGGTSSD,no binding
7,YRTGASSD,binds
8,YRTGAAAD,binds
9,YRTGAASD,binds
10,DETGGSSD,no binding
11,SEARSSGY,no binding
12,VTGEDSSD,no binding
13,FRGESSWD,binds
14,FRGESSAD,binds
15,FRGGDSAD,binds
16,DRGGDVSD,no binding
17,DRGGDDAD,no binding
18,VKGGNVGV,no binding
19,SRRRGSAA,binds
20,FRRRGAVA,binds
21,FRRRGAAA,binds
22,FRRRGSAA,binds
23,DRRRGSGA,no binding
24,VETEGDGF,no binding

row,Variant,antigen binding call
1,VETGNSLV,no binding
2,FRRGGAAA,binds
3,FKKKDASV,binds
4,FKARGASV,binds
5,FKRRSASV,no binding
6,FKARGALV,binds
7,FKGEGYGV,no binding
8,FKGEGSLV,no binding
9,FKGEGDGV,no binding
10,FKTKNYVV,no binding
11,SKTKSDAV,no binding
12,YAEESAGD,no binding
13,YKEGGAGD,binds
14,DKEGGAAD,no binding
15,DKEGGSLD,no binding
16,YKEGGSGD,binds
17,DATGGDAD,no binding
18,DTKAASGV,no binding
19,VEAGDDVV,no binding
20,SRRGSASS,binds
21,YRRGSASS,binds
22,YRRGSAGS,binds
23,SRKKGDGS,no binding
24,DRAGDAGS,no binding

row,Variant,antigen binding call
1,SRRGGYVS,no binding
2,YRRGDAGS,binds
3,VEGGTDVV,no binding
4,VATGSSGA,no binding
5,YRRGGSGS,binds
6,YRRGSSGS,binds
7,YAEKDFGV,no binding
8,ATAGSAAV,no binding
9,VEGRGDAV,no binding
10,VRKGGVAV,no binding
11,VRGRGVAV,binds
12,YRAGGVAV,binds
13,VKGRAYGV,no binding
14,YRGRGVAV,binds
15,VRGTGVAV,no binding
16,VRGRGYGV,binds
17,VEGGGYGV,no binding
18,VTTKGDVF,no binding
19,SEARSYVV,no binding
20,DTREGDAV,no binding
21,VKAKGAAA,binds
22,YKAGDAAA,binds
23,VKAGSAAA,binds
24,VEGGGAAA,no binding

row,Variant,antigen binding call
1,VEAGDAAA,no binding
2,YKAGDDGA,no binding
3,YKAKGAAA,binds
4,VKAGSDVA,no binding
5,DAGGGAVA,no binding
6,VTKETFSF,no binding
7,YEGGTDGA,no binding
8,STTRGAVA,no binding
9,ATTRGAVA,no binding
10,VKARNDLV,no binding
11,YRGRDASF,binds
12,YRGRDAGF,binds
13,YRGRDDWF,no binding
14,DAGKGSVD,no binding
15,STATADWV,no binding
16,VKGRADVD,no binding
17,FRGRGDGD,binds
18,FRGRGVGD,binds
19,YRGRGVGS,binds
20,SAGRGVGS,no binding
21,FAGGGDGD,no binding
22,YRGRGVGD,binds
23,FAGRGVGD,no binding
24,YTGEDAVA,no binding

row,Variant,antigen binding call
1,DGGRGDVV,no binding
2,FRGRGDVV,binds
3,FRGKADVD,no binding
4,FRGRGDVD,binds
5,YRGRGVSS,binds
6,FRGRGDGY,binds
7,DRGRGDVV,no binding
8,AATTSFVV,no binding
9,YRGKGVGD,binds
10,FRGRGSVD,binds
11,FRGRSYVD,no binding
12,AATTDAGD,no binding
13,DGAKGDGV,no binding
14,ARRRGAWY,binds
15,ARTRTAWY,no binding
16,SRRRGAWY,binds
17,SKGRSDVY,no binding
18,SKGRADVY,no binding
19,YRGRGSVY,binds
20,FRGRGALY,binds
21,SKGRGAVY,binds
22,VKGRTSVY,no binding
23,YKGRGSVY,binds
24,YTEAADGA,no binding

row,Variant,antigen binding call
1,VRAGADWY,no binding
2,VAKKNASF,no binding
3,FRGRDALY,binds
4,FKGRGAVY,binds
5,FRGRDSGY,binds
6,YRGRGFVY,binds
7,FRTRDSGY chain 1 V68I,no binding
8,FKEAGAVY,no binding
9,YKGRGFVY,no binding
10,FRGRDYGY,no binding
11,FKGGGAVY,no binding
12,ARAGSFWA,no binding
13,FRGGSAVY,binds
14,FRTEGSGY,binds
15,FTEGDSGY,no binding
16,FRGGSVGY,no binding
17,YKGRGSVD,binds
18,FRGRGAVY,binds
19,YRGRGVVY,binds
20,YAGRGDVY,no binding
21,YRGANVVY,no binding
22,FRGRGSVY,binds
23,AGRGADLS,no binding
24,YKGAGAWA,binds

row,Variant,antigen binding call
1,YTGTSAWA,no binding
2,YRGAGAWA,binds
3,YKGAAFWA,no binding
4,VEGGGYSV,no binding
5,YKARGSSS,binds
6,YRARGSSS,binds
7,DAARGSSV,no binding
8,YKARTSSS,binds
9,FGAAAVGD,no binding
10,YRAKGSAV,binds
11,YKAKGSAV,binds
12,YKTRDDAV,no binding
13,YKEEDDAV,no binding
14,YRARGSAV,binds
15,YRAKGAAV,binds
16,VEERDAVA,no binding
17,VEGTSDGD,no binding
18,VAGTGDVA,no binding
19,YTKKTFSY,no binding
20,YGGRADVY,no binding
21,VKGRADLY,no binding
22,YRARSSLY,binds
23,YRGEAFLY,no binding
24,YRGRASLY,binds

row,Variant,antigen binding call
1,YRGRSSLY,binds
2,VAATGVSD,no binding
3,SGEGNSWA,no binding
4,YKGAGDVV,no binding
5,DARGGAVV,no binding
6,YAGRADVV,no binding
7,VKREASVV,no binding
8,FRRGSSVV,binds
9,YKRGSSVV,binds
10,YKRGGAVV,binds
11,YRGRASVV,binds
12,FKTKDSVV,no binding
13,DGGENDVF,no binding
14,DTTKGDVA,no binding
15,DAARGDVV,no binding
16,VRGRSSVV,binds
17,VRRGSSVV,binds
18,VRGRSDWV,no binding
19,VRGRDDVV,no binding
20,VRAEASVV,no binding
21,YRRGSSVV,binds
